Experimental data reported in PubChem BioAssay (EPA / NIEHS).
Records with an inconclusive call do not appear. The source made the active and inactive calls. The calls were made as follows, unless noted: active = hit-call score of the fitted dose curve at least 0.9, where 1 is the maximum; inactive = score below 0.9.

How the values were obtained:
[1] = ATG_TCF_b_cat_CIS: Attagene CIS-FACTORIAL HepG2 Assay for human T-Cell-Factor with beta-catenin (TCF/b-cat) (AID 2282965); details: HepG2 TCF/beta-catenin cis-reporter transcription, actives raise or lower the signal
How it was run: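 Using capillary electrophoresis as the read-out, labelled reporter cDNA fragments from transiently transfected HepG2 were sized and quantified. Exposure lasted 24 hours; activity in either direction was referenced to DMSO.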

[2] = ATG_TAL_CIS: Attagene CIS-FACTORIAL HepG2 Assay for human TAL Basal Promoter (AID 2282966); details: HepG2 Attagene cis-factorial TAL promoter reporter; actives raise or lower the signal;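 also: background control endpoint measuring basal TAL promoter reporter mRNA not a specific factor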
How it was run: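 HepG2 cells were transiently transfected with promoter-driven multiplexed reporter units and dosed for 24 h. Reporter mRNA was measured by RT-PCR with capillary electrophoresis fluorescence; bidirectional fits used DMSO as baseline, serving as a background control.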

[3] = ATG_TGFb_CIS: Attagene CIS-FACTORIAL HepG2 Assay for human Transforming Growth Factor (TGF) (AID 2282967); details: HepG2 Attagene CIS TGFb reporter, mRNA transcription; actives raise or lower the signal
How it was run: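 Cells were dosed for 24 hours, after which total RNA was reverse-transcribed and reporter sequences amplified, labeled and sized by capillary electrophoresis. Activity was fitted in both directions against DMSO.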

[4] = target: Estrogen receptor (Homo sapiens) (UniProt P03372); experiment: ATG_ERa_TRANS: Attagene TRANS-FACTORIAL HepG2 Assay for human Estrogen Receptor alpha (ERa) (AID 2282970; active = hit-call score of the fitted dose curve at least 0.9, where 1 is the maximum); details: HepG2 Attagene TRANS ERa GAL4 reporter, mRNA
Estrogen receptor (Homo sapiens), sequence (P03372 whole entry, looked up, the tested form may be a part): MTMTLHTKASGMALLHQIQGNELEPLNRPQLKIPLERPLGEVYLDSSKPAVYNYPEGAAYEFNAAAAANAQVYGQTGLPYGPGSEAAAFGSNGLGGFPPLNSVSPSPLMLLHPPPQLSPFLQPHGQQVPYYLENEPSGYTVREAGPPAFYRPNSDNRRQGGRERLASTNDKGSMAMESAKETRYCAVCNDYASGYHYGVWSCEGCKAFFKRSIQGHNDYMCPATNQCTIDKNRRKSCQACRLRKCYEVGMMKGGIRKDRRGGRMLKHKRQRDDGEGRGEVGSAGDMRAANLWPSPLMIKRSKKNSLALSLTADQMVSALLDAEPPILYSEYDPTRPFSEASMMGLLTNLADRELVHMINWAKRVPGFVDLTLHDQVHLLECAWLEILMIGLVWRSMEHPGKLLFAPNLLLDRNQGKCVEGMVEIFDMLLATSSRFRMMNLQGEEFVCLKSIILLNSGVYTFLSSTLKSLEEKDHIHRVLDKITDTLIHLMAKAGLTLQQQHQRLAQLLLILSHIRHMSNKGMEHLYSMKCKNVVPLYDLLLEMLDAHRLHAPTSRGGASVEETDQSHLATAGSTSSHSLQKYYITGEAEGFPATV
How it was run: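 HepG2 cells transiently transfected with multiplexed GAL4-UAS reporter units; ERa activity read via exogenous chimeric NR-Gal4 protein. After 24 hour compound exposure, reporter mRNA measured by RT-PCR with 6-FAM labelling and capillary electrophoresis; gain-of-signal fitted relative to DMSO.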

[5] = target: Steroid hormone receptor ERR1 (Homo sapiens) (UniProt P11474); experiment: ATG_ERRa_TRANS: Attagene TRANS-FACTORIAL HepG2 Assay for human Estrogen-Related Receptor alpha (ERRa) (AID 2282971; active = hit-call score of the fitted dose curve at least 0.9, where 1 is the maximum); details: HepG2 Attagene TRANS reporter, ERRa transactivation
Steroid hormone receptor ERR1 (Homo sapiens), sequence (P11474 whole entry, looked up, the tested form may be a part): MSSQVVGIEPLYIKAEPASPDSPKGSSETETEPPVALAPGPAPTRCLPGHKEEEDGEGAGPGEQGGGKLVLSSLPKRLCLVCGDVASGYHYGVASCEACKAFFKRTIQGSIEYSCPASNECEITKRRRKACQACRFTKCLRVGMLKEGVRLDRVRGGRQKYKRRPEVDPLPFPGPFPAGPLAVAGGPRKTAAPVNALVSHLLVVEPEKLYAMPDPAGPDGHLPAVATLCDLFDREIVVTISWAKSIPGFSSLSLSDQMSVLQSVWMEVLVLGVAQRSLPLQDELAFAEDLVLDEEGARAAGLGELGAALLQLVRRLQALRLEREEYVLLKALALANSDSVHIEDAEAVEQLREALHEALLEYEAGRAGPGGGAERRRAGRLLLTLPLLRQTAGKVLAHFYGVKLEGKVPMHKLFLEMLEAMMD
How it was run: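 HepG2 cells transiently transfected with multiplexed GAL4-UAS reporter units reading chimeric ERRa-Gal4 activity; 24 h compound exposure. Reporter mRNA measured by RT-PCR, 6-FAM labelling, HpaI digest and capillary electrophoresis; gain of signal fitted versus DMSO baseline.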

[6] = target: X-box-binding protein 1 (Homo sapiens) (UniProt P17861); experiment: ATG_Xbp1_CIS: Attagene CIS-FACTORIAL HepG2 Assay for human X-box Binding Protein 1 (XBP1) (AID 2282972); details: HepG2 XBP1 cis-element reporter, Attagene multiplex; actives raise or lower the signal
X-box-binding protein 1 (Homo sapiens), sequence (P17861 whole entry, looked up): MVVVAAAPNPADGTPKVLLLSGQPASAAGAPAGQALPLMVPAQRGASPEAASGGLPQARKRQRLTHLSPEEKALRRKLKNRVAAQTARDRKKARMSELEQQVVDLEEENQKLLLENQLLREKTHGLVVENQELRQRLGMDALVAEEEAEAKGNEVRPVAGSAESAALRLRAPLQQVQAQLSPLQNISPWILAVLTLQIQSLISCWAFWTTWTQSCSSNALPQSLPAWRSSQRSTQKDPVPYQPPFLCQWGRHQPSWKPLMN
How it was run: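 HepG2 cells transiently transfected with multiple cis-element reporter units report endogenous TF activity; 24 h exposure, then reporter mRNA measured by RT-PCR, 6-FAM labelling, HpaI digestion and capillary electrophoresis. Bidirectional fitting versus DMSO.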

[7] = ATG_GAL4_TRANS: Attagene TRANS-FACTORIAL HepG2 Assay for GAL4 (Internal Marker) (AID 2282976; active = hit-call score of the fitted dose curve at least 0.9, where 1 is the maximum); details: HepG2 Attagene TRANS GAL4 internal marker reporter
How it was run: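 HepG2 cells transiently transfected with multiplexed GAL4-UAS reporter constructs were dosed for 24 h. Reporter mRNA was measured by RT-PCR, 6-FAM primer extension, HpaI digestion and capillary electrophoresis, and gain of signal was fitted relative to DMSO.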

[8] = target: Nuclear receptor subfamily 1 group I member 3 (Homo sapiens) (UniProt Q14994); experiment: ATG_CAR_TRANS: Attagene TRANS-FACTORIAL HepG2 Assay for human Constitutive Androstane Receptor (CAR) (AID 2282969; active = hit-call score of the fitted dose curve at least 0.9, where 1 is the maximum;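 also: activators raise reporter mRNA above DMSO so AC50 marks induction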); details: HepG2 Attagene TRANS-FACTORIAL CAR reporter
Nuclear receptor subfamily 1 group I member 3 (Homo sapiens), sequence (Q14994 whole entry, looked up, the tested form may be a part): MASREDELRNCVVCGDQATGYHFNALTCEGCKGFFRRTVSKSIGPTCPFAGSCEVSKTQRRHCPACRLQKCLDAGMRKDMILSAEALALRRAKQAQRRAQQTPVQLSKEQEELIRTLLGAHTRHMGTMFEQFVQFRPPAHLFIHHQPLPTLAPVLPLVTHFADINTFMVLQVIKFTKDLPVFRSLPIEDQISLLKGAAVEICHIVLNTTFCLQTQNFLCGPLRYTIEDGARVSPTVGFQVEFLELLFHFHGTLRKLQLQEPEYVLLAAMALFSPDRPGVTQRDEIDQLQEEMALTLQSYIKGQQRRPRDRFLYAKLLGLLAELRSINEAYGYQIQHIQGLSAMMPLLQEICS
How it was run: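 HepG2 cells transiently transfected with multiplexed GAL4-UAS reporter units expressing chimeric NR-Gal4 proteins; compound exposure 24 h. Reporter mRNA measured by RT-PCR, 6-FAM labelling, HpaI digestion and capillary electrophoresis; gain-of-signal fitted against DMSO baseline.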

[9] = ATG_M_19_TRANS: Attagene TRANS-FACTORIAL HepG2 Assay for M19 Transcription Factor (Internal Marker) (AID 2282974; active = hit-call score of the fitted dose curve at least 0.9, where 1 is the maximum); details: HepG2 Attagene TRANS-FACTORIAL M19 internal marker reporter
How it was run: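 Multiplexed TRANS format: HepG2 liver cells bearing transient GAL4-UAS reporter units, chemical treatment 24 h, reporter transcripts quantified by RT-PCR plus capillary electrophoresis. DMSO defines baseline.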

Measured: AC50

O=S(=O)(O)CCC(F)(F)C(F)(F)C(F)(F)C(F)(F)C(F)(F)C(F)(F)C(F)(F)C(F)(F)F
not listed: [8] | [9]
inactive: all other assays above

O=S(=O)(O)c1ccc(Cl)cc1
not listed: [5] | [9]
inactive: all other assays above

OCCCCC(F)(F)C(F)(F)C(F)(F)C(F)(F)F
inactive: [1] | [2] | [3] | [4] | [6]

CCCCCCCCn1sc(Cl)c(Cl)c1=O
not listed: [5] | [9]
inactive: all other assays above

Brc1nc2ccccc2s1
not listed: [5] | [8]
inactive: all other assays above

NC(=O)C(F)(F)C(F)(F)C(F)(F)F
inactive: [1] | [2] | [3] | [6]

C=C(C)C(=O)OCC(F)(F)C(F)(F)C(F)(F)C(F)F
not listed: [8]
inactive: all other assays above

CCCCOC(=O)[C@H](C)O
not listed: [5] | [8]
inactive: all other assays above

Nc1c(Br)cc([N+](=O)[O-])cc1Br
not listed: [8] | [9]
inactive: all other assays above

O=C(Cl)c1ccc(Cl)cc1Cl
inactive: [1] | [2] | [3] | [6] | [9]

C=C(C)CCCC
not listed: [4] | [5]
inactive: all other assays above

NCC(F)(F)C(F)(F)C(F)(F)C(F)(F)C(F)(F)C(F)(F)F
not listed: [8] | [9]
inactive: all other assays above

OCC(O)CC(F)(F)C(F)(F)C(F)(F)C(F)(F)C(F)(F)C(F)(F)C(F)(F)C(F)(F)F (centres undefined)
active: [4] 9.15 µM
not listed: [8]
inactive: all other assays above

O=C(c1ccccc1)c1ccc(O)cc1O
active: [4] 1.33 µM
not listed: [5]
inactive: all other assays above

CCN(CC)c1ccc(C=O)c(O)c1
not listed: [5] | [8] | [9]
inactive: all other assays above

CC1=CCC2C(=O)OC(=O)C2C1 (centres undefined)
not listed: [4] | [5] | [7]
inactive: all other assays above

C[Si](C)O[Si](C)C
not listed: [4] | [5] | [8]
inactive: all other assays above

COC(F)(C(F)F)C(F)(F)F (centres undefined)
not listed: [8] | [9]
inactive: all other assays above

CCCC(=O)OCC(COC(=O)CCC)OC(=O)CCC
active: [1] 64 µM
inactive: [2] | [3] | [6] | [7]

FC(F)(F)C(F)(F)C(F)(F)C(F)(F)C(F)(F)C(F)(F)C(F)(F)CCI
active: [4] 24.5 µM
not listed: [8]
inactive: all other assays above

NC(=O)C(F)(F)C(F)(F)C(F)(F)C(F)(F)C(N)=O
not listed: [8]
inactive: all other assays above

CCOC(=O)CCC(C)=O
not listed: [5] | [8]
inactive: all other assays above

CCc1ccc(C)nc1
not listed: [4] | [5]
inactive: all other assays above

COCCC(=O)OC
not listed: [5] | [8]
inactive: all other assays above

CC(=O)c1ccccc1N
inactive: [1] | [2] | [3] | [6] | [7]

CN(C(=O)C(F)(F)C(F)(F)C(F)(F)F)[Si](C)(C)C
not listed: [7] | [8] | [9]
inactive: all other assays above

CC(=O)CCC(C)C
not listed: [5] | [7]
inactive: all other assays above

O=C(O)C(F)(F)C(F)(F)C(F)(F)OC(F)(C(F)(F)F)C(F)(F)F
active: [1] 285 µM
not listed: [5] | [8]
inactive: all other assays above

CCOC(=O)CC(=O)C(F)(F)C(F)(F)F
not listed: [8]
inactive: all other assays above
